# From PubChem BioAssay (Tox21)
# Several values for one entry are separate records, joined by “and”; a condition that tells them apart may be missing. Equal values may be shown once. Records with an inconclusive call do not appear. Entries that show only a call come without a potency. Some compounds were tested as several samples or in several runs, with calls that do not always agree. Activity calls are given as the source filed them. The call rests on the fitted dose curve; in most records, active means well fitted curve in the direction sought with a large enough effect in the repeat runs; inconclusive means weak or mixed curves; inactive means no such curve, though single readings can be large; an effect the other way counts as inactive or inconclusive.
# Assays:
# [1] = A CellTox Green Cytotoxicity Assay to monitor cytotoxicity in HEK293 cells - 40 hour (AID 1224871); further: nearly all actives have a fitted effect of over 45% in size
# Method in brief: (§1)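 HEK293 cells, 600/well, were preincubated 5 hours and then exposed to compounds at 37 C for up to 40 hours. A cell-impermeant cyanine dye staining dead-cell DNA was read by fluorescence at 0, 8, 16, 24, 32 and 40 h time points.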
# [2] = qHTS RealTime-Glo MT Cell Viability Assay in HEK293 cells - 16 hour (AID 1224872); further: nearly all actives have a fitted effect of over 50% in size
# Method in brief: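 Homogeneous bioluminescent viability format in HEK293 cells (600 cells/well). Following 5 h at 37 C/5% CO2, 23 nL compound was pintooled; the signal was measured repeatedly during 40 h incubation.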
# [3] = qHTS RealTime-Glo MT Cell Viability Assay in HepG2 cells - 8 hour (AID 1224873); further: nearly all actives have a fitted effect of over 55% in size
# Method in brief: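 Real-time viability: cells seeded at 600 per well together with NanoLuc and cell-permeant prosubstrate, compounds added after 5 h incubation. Luminescence tracked at 0, 8, 16, 24, 32 and 40 h of exposure.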
# [4] = qHTS RealTime-Glo MT Cell Viability Assay in HEK293 cells - 40 hour (AID 1224874); details: RealTime-Glo luminescence; max response: stronger effect = lower value; further: nearly all actives have a fitted effect of over 50% in size
# Method in brief: (§2)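 600 cells/well were plated with the nonlytic NanoLuc/prosubstrate reagent, pre-incubated 5 h, then given 23 nL of compound in DMSO. Incubation at 37 C for 40 h, with luminescence from viable-cell-reduced substrate read repeatedly from 0 h.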
# [5] = A CellTox Green Cytotoxicity Assay to monitor cytotoxicity in HEK293 cells - 24 hour (AID 1224875); further: nearly all actives have a fitted effect of over 45% in size
# Method in brief: as §1
# [6] = A CellTox Green Cytotoxicity Assay to monitor cytotoxicity in HepG2 cells - 16 hour (AID 1224876); further: nearly all actives have a fitted effect of over 45% in size
# Method in brief: (§3)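 HepG2 cells, 600/well, preincubated 5 h with CellTox Green dye, then exposed to Tox21 compounds in DMSO at 37 C for up to 40 h. Dead-cell DNA fluorescence read at the indicated time point.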
# [7] = qHTS RealTime-Glo MT Cell Viability Assay in HepG2 cells - 32 hour (AID 1224877); further: nearly all actives have a fitted effect of over 55% in size
# Method in brief: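 Cell number in HepG2 cultures estimated from NanoLuc luminescence generated by metabolic reduction of a prosubstrate by living cells. The homogeneous, nonlytic format allowed repeated reads at 0, 8, 16, 24, 32 and 40 h of compound exposure.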
# [8] = A CellTox Green Cytotoxicity Assay to monitor cytotoxicity in HepG2 cells - 24 hour (AID 1224878); further: nearly all actives have a fitted effect of over 45% in size
# Method in brief: as §3
# [9] = A CellTox Green Cytotoxicity Assay to monitor cytotoxicity in HepG2 cells - 40 hour (AID 1224879); further: nearly all actives have a fitted effect of over 40% in size
# Method in brief: as §3
# [10] = qHTS RealTime-Glo MT Cell Viability Assay in HEK293 cells - 0 hour (AID 1224880); further: nearly all actives have a fitted effect of over 45% in size
# Method in brief: as §2
# Potency means the concentration at half of the fitted maximal effect.
Structure (SMILES),Potency [1],Potency [2],Potency [3],max response [4],Potency [5],Potency [6],Potency [7],Potency [8],Potency [9],Potency [10],Potency [4]
C[Si](C)(C)O[Si](C)(C)C,inactive,inactive,inactive,-0.246% (inactive) and 0.761% (inactive),inactive,inactive,inactive,inactive,inactive,inactive,
Cc1[nH]c(=O)c(C#N)cc1-c1ccncc1,inactive,inactive,inactive,0.254% (inactive) and -5.73% (inactive),inactive,inactive,inactive,inactive,inactive,inactive,
COc1ccc(C(=O)CC(=O)c2ccc(C(C)(C)C)cc2)cc1,inactive,29.6 µM (active) and inactive,inactive,-14% (inactive),inactive,inactive and 67.4 nM (active),inactive,inactive and 75.6 nM (active),inactive and 67.4 nM (active),inactive,29.6 µM (active)
CCC(C)CO (stereo not given),inactive,inactive,inactive,4.66% (inactive),inactive,inactive and 38.9 µM (active),inactive,inactive and 43.6 µM (active),inactive and 43.6 µM (active),inactive,24.5 µM (active)
CCCCCCCCCC(=O)OC,inactive,inactive,inactive,7.54% (inactive) and -2.85% (inactive),inactive,inactive,inactive,inactive,inactive,inactive,
Nc1ncn([C@@H]2O[C@H](CO)[C@@H](O)[C@H]2O)c(=O)n1,inactive,inactive,inactive,-27.7% (inactive) and 4.66% (inactive),inactive,inactive,inactive,inactive,inactive,inactive,
C[C@]12CCC(=O)C=C1CC[C@@H]1[C@@H]2C(=O)C[C@@]2(C)[C@H]1CC[C@]2(O)C(=O)CO,inactive,inactive,inactive,-10% (inactive) and -11.4% (inactive),inactive,inactive,inactive,inactive,inactive,,
CCCCNS(=O)(=O)c1ccccc1,inactive,inactive and 7.76 µM (active),inactive,-5.06% (inactive),inactive,inactive,inactive,inactive,inactive,inactive,4.36 µM (active)
c1ccc2c(c1)c1cccc3ccc4cccc2c4c31,inactive,inactive,inactive,-16.2% (inactive),inactive,inactive,inactive,inactive,inactive,inactive,19.5 µM (active)
Cc1cccc(N(C)C(=S)Oc2ccc3ccccc3c2)c1,inactive,inactive,inactive,-21.9% (inactive) and -0.992% (inactive),inactive,inactive,inactive,inactive,inactive,inactive,
OCCO,inactive,inactive,inactive,-5.99% (inactive) and -0.466% (inactive),inactive,inactive,inactive,inactive,inactive,inactive,
CC1=CCC(C(C)(C)O)CC1 (stereo not given),inactive,inactive,inactive,3.53% (inactive) and 0% (inactive),inactive,inactive and 19.5 µM (active),inactive,inactive and 21.9 µM (active),inactive and 21.9 µM (active),inactive,
COC(=O)C1=C(C)NC(C)=C(C(=O)OCCN(C)Cc2ccccc2)C1c1cccc([N+](=O)[O-])c1 (stereo not given),inactive,21.7 µM (active) and 16.9 µM (active),24.4 µM (active) and 19 µM (active),,inactive,inactive,43.4 µM (active),48.7 µM (active) and inactive,48.7 µM (active) and inactive,5.46 µM (active) and 6.01 µM (active),24.4 µM (active) and 16.9 µM (active)
Nc1ncnc2nc[nH]c12,inactive,inactive,inactive,0.881% (inactive) and 2.65% (inactive),inactive,inactive,inactive,inactive,inactive,inactive,
CCCc1c(OCCCCc2nn[nH]n2)ccc(C(C)=O)c1O,inactive,inactive,inactive,0.608% (inactive) and 1.1% (inactive),inactive,inactive,inactive,inactive,inactive,inactive,
O=C1OC2(c3cc(Br)c(O)c(Br)c3Oc3c2cc(Br)c(O)c3Br)c2c(Cl)c(Cl)c(Cl)c(Cl)c21,4.91 µM (active) and 29.7 µM (active),inactive,inactive,-3.53% (inactive),3.9 µM (active) and 26.5 µM (active),3.1 µM (active) and 14.9 µM (active),inactive,3.1 µM (active) and 23.6 µM (active),3.1 µM (active) and 14.9 µM (active),,
O=[N+]([O-])c1ccc2c(c1)Cc1ccccc1-2,inactive,inactive,inactive,0.388% (inactive) and -3.63% (inactive),inactive,inactive,inactive,inactive,inactive,inactive,
Cc1ncc[nH]1,inactive,inactive,inactive,3.53% (inactive) and 2.93% (inactive),inactive,inactive,inactive,inactive,inactive,inactive,

Structure (SMILES),Potency [1],Potency [2],Potency [3],max response [4],Potency [5],Potency [6],Potency [7],Potency [8],Potency [9],Potency [10],Potency [4]
Brc1cc(Oc2cc(Br)c(Br)c(Br)c2Br)c(Br)c(Br)c1Br,inactive,inactive,inactive,-1.03% (inactive) and -0.229% (inactive),inactive,inactive,inactive,inactive,inactive,inactive,
O=P(O)(O)O,inactive,inactive,inactive,-1.49% (inactive) and 1.49% (inactive),inactive,inactive,inactive,inactive,inactive,inactive,
c1ccncc1,inactive,inactive,inactive,5.95% (inactive) and 4.64% (inactive),inactive,inactive,inactive,inactive,inactive,,
c1ccc(Nc2ccccc2)cc1,19.5 µM (active) and inactive,17.4 µM (active) and inactive,inactive,12.7% (inactive),,inactive,38.9 µM (active) and inactive,43.6 µM (active),34.7 µM (active),inactive,19.5 µM (active)
C=C(C)C1CC=C(C)CC1 (stereo not given),inactive,inactive,inactive,1.72% (inactive) and 5.41% (inactive),inactive,inactive,inactive,inactive,inactive,inactive,
CCCCC(CC)COC(=O)c1ccc(N(C)C)cc1 (stereo not given),inactive,inactive,inactive,-14.3% (inactive) and -13.1% (inactive) and -14.9% (inactive),inactive,inactive,inactive,inactive,inactive,inactive,
CNCCCC12CCC(c3ccccc31)c1ccccc12,49 µM (active),54.9 µM (active),inactive,,54.9 µM (active),54.9 µM (active) and 26.8 µM (active),43.6 µM (active) and 23.9 µM (active),43.6 µM (active) and 23.9 µM (active),34.7 µM (active) and 23.9 µM (active),,49 µM (active) and 23.9 µM (active)
O=C(/C=C/c1ccccc1)OCc1ccccc1,inactive,inactive,inactive,1.15% (inactive) and -0.532% (inactive),inactive,inactive,inactive,inactive,inactive,inactive,
Cc1cccc([N+](=O)[O-])c1C,inactive,inactive,inactive,2.52% (inactive) and -15.5% (inactive),inactive,inactive,inactive,inactive,inactive,inactive,
CC(C)CC(C)(O)C#CC(C)(O)CC(C)C (stereo not given),inactive,inactive,inactive,-20.8% (inactive) and -13.4% (inactive),inactive,inactive,inactive,inactive,inactive,inactive,
Nc1ccc(Nc2ccccc2)cc1,inactive,43.2 µM (active),inactive,,inactive,inactive,inactive,inactive,inactive,inactive,48.5 µM (active)
COC(C)COC(C)COC(C)CO (stereo not given),inactive,inactive,inactive,0.372% (inactive) and 18.3% (inactive),inactive,inactive,inactive,inactive,inactive,inactive,
CC(C)=CCCC(C)CCO (stereo not given),inactive,inactive,inactive,-3.95% (inactive) and 4.54% (inactive),inactive,inactive,inactive,inactive,inactive,inactive,
Nc1ccc(Cl)cc1Cl,inactive,inactive,inactive,8.67% (inactive) and 2.84% (inactive),inactive,inactive,inactive,inactive,inactive,inactive,
O=CCCCC=O,inactive,inactive,inactive,3.08% (inactive),inactive,inactive,inactive,,,inactive,42.1 µM (active)
Nc1ccc(S(=O)(=O)Nc2cnc3ccccc3n2)cc1,inactive,inactive,inactive,-2.7% (inactive) and 1.7% (inactive),inactive,inactive,inactive,inactive,inactive,inactive,
NNc1ccc(C(=O)O)cc1,inactive,inactive,inactive,12.1% (inactive),inactive,inactive,inactive,inactive,inactive,inactive,
COC(=O)c1ccccc1,inactive,inactive,inactive,7.68% (inactive),inactive,inactive,inactive,inactive,inactive,inactive,12.3 µM (active)
